{"source": "PubChem BioAssay AID2717", "about": "(Broad Institute, 2010)", "note": "About 3,200 (1.1%) of roughly 300,000 compounds were called active. Rule as the data show it: active = inhibition above about 75%; inconclusive = no clear call, values can overlap the other calls; inactive = below that; tested in HMLE shEcad cells. What follows is part of a selection rich in actives, with near analogues and random picks from the rest.", "data": [{"assay": "cancer stem cell viability inhibitors, primary screen, luminescence (AID 2717)", "conditions": "cancer stem cell-like cells viability, at 7.5 µM, hits give high values", "values": [{"smiles": "O=C(Nc1cccc(C(F)(F)F)c1)c1ccc(N2CCNCC2)c([N+](=O)[O-])c1", "inhibition": "-16.4% (inactive)"}, {"smiles": "C[C@H]1CN([C@@H](C)CO)C(=O)Cc2cc(NC(=O)Cc3ccccc3)ccc2O[C@H]1CN(C)S(=O)(=O)c1cccs1", "inhibition": "-17% (inactive)"}, {"smiles": "COc1ccc(-c2c(C#Cc3ccsc3)c3cc(-c4ccc(CN5CCOCC5)cc4)ccc3n2C)cc1", "inhibition": "31.2% (inactive)"}, {"smiles": "CCCN1CCN(C(=O)CCCNC(=O)c2ccc(Cl)cc2)CC1", "inhibition": "-11.6% (inactive)"}, {"smiles": "O=C(COC(=O)c1cccnc1Cl)Nc1ccc(S(=O)(=O)N2CCOCC2)cc1", "inhibition": "1.63% (inactive)"}, {"smiles": "NS(=O)(=O)c1ccc(NC(=O)COC(=O)c2c3c(nc4ccccc24)/C(=C\\c2ccc4c(c2)OCO4)CCC3)cc1", "inhibition": "93.4% (active)"}, {"smiles": "CCC1CCCCN1C(=S)NC(=O)c1ccco1", "note": "(configuration not stated)", "inhibition": "7.21% (inactive)"}, {"smiles": "CC1CN(C(=O)c2ccc([N+](=O)[O-])s2)CC(C)O1", "note": "(configuration not stated)", "inhibition": "0.926% (inactive)"}, {"smiles": "CN1CCN(CCCNC(=O)c2ccc(/C=C3\\Oc4ccccc4N(Cc4ccc(Cl)cc4)C3=O)cc2)CC1", "inhibition": "103% (active)"}, {"smiles": "CC(NC(=O)COC(=O)c1ccc2ccccc2n1)c1ccccc1", "note": "(configuration not stated)", "inhibition": "2.66% (inactive)"}, {"smiles": "Cc1ccc(C(=O)OCC(=O)NCc2cc(C)c(O)c(C)c2)cc1S(=O)(=O)N1CCCCC1", "inhibition": "-3.22% (inactive)"}, {"smiles": "CN(c1ccccc1)S(=O)(=O)c1ccc(C(=O)N2CCN(c3ccccc3Cl)CC2)cc1", "inhibition": "-0.098% (inactive)"}, {"smiles": "C=C(C)COc1ccc(-c2n[nH]c(C)c2-c2ccccc2)c(O)c1", "inhibition": "-11.5% (inactive)"}, {"smiles": "COc1cccc(/C(C)=N/Nc2ncc(Cl)cc2Cl)c1", "inhibition": "24.2% (inactive)"}, {"smiles": "COc1ccc(-n2cnnc2SCC(=O)Nc2cccc([N+](=O)[O-])c2)cc1", "inhibition": "-0.247% (inactive)"}, {"smiles": "CCOC(=O)[C@H]1[C@H]2COc3ccccc3[C@@H]2N2C(=O)CN(Cc3ccccc3)C(=O)[C@@]12C", "inhibition": "-9.72% (inactive)"}, {"smiles": "CCOC(=O)CSC1=C(C#N)C(c2sccc2C)CC(=O)N1", "note": "(configuration not stated)", "inhibition": "78.4% (active)"}, {"smiles": "O=C(NNS(=O)(=O)c1c(F)cc(F)c(Cl)c1F)C12CC3CC(CC(C3)C1)C2", "inhibition": "-12.7% (inactive)"}, {"smiles": "Cc1[nH]n(-c2ccccc2)c(=O)c1/C=N/NC(=O)c1ccoc1C", "inhibition": "35.2% (inactive)"}, {"smiles": "COc1cccc(-c2ccc3c(c2)S(=O)(=O)c2cccc(C(=O)O)c2C3=O)c1OC", "inhibition": "7.27% (inactive)"}, {"smiles": "Cc1ccc(CC(=O)Nc2ccc(OC(F)F)c(Cl)c2)cc1C", "inhibition": "33.3% (inactive)"}, {"smiles": "CC(C)N(C(=O)c1ccc(-c2ccccc2F)cc1)C(C)C", "inhibition": "-3.5% (inactive)"}, {"smiles": "COc1cc(OC)cc(-c2sc3ccc(OC)cc3c2-c2ccc3cc[nH]c3c2)c1", "inhibition": "137% (active)"}, {"smiles": "Cc1ccc(C)c(NC(=O)COC(=O)c2nn(C)c(=O)c3ccccc23)c1", "inhibition": "-4.9% (inactive)"}, {"smiles": "COc1cc(/C=C2\\Oc3ccc(C#Cc4ccc(O)cc4)cc3C2=O)cc(OC)c1", "inhibition": "115% (active)"}, {"smiles": "CCCCCCOc1ccc(OC(=O)c2cccnc2)cc1", "inhibition": "86.1% (active)"}, {"smiles": "Oc1ccc(/C=N/Nc2nc(-c3ccccc3F)nc3ccccc23)c(O)c1", "inhibition": "123% (active)"}, {"smiles": "COc1ccccc1NS(=O)(=O)c1ccc(C)c(C(=O)NNC(=O)c2csc(N3CCOCC3)n2)c1", "inhibition": "-11.7% (inactive)"}, {"smiles": "COc1cc([N+](=O)[O-])ccc1NC(=O)COC(=O)CCOc1ccc(C)cc1", "inhibition": "18.1% (inactive)"}, {"smiles": "O=C(COCc1cc(-c2ccc3c(c2)OCO3)on1)N1CCN(c2cccc(Cl)c2)CC1", "inhibition": "36.2% (inactive)"}, {"smiles": "Oc1ccc(N2CCN(C(=S)NCc3ccccc3)CC2)cc1", "inhibition": "76.5% (active)"}, {"smiles": "COc1ccc(S(=O)(=O)N2CCOCC2)cc1NC(=O)CSc1nnc(NC2CC2)s1", "inhibition": "-7.56% (inactive)"}, {"smiles": "CN(Cc1ccc(F)cc1)C(=O)CN1C(=O)c2ccccc2S1(=O)=O", "inhibition": "1.87% (inactive)"}, {"smiles": "CC(=O)c1c(C)[nH]c(C(=O)COC(=O)c2cccs2)c1C", "inhibition": "-12.4% (inactive)"}, {"smiles": "O=C(NCCC1=CCCCC1)c1ccc(-n2cncn2)cc1", "inhibition": "-10.8% (inactive)"}, {"smiles": "O=C(NNC(=O)c1cccc(S(=O)(=O)Nc2ccc(Cl)cc2)c1)c1ccc(=O)[nH]c1", "inhibition": "-9.6% (inactive)"}, {"smiles": "Cc1ccc(C(=O)Nc2ccc3c(c2)OCCO3)cc1S(=O)(=O)N1CCOCC1", "inhibition": "-3.87% (inactive)"}]}]}
